# Records with an inconclusive call do not appear. Calls of active or inactive are those of the source. The call rests on the fitted dose curve; in most records, active means well fitted cell-killing curve with a large enough effect; inconclusive means small, poorly fitted or top-dose-only effect; inactive means flat fitted curve, though single readings scatter.
# Assay: Cell Viability - LYMP2-016 (AID 984);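 further: cells exposed to compound for 24 hours at 37 °C; nearly all actives have a fitted effect of over 55% in size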
# Conditions: LYMP2-016 lymphoblastoid cell viability, qHTS; series mostly up to 92.2 µM
# Method in brief: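 Cytotoxicity was scored by luminescent ATP content (CellTiter-Glo) after 24 h compound exposure at 37 C of a human lymphoblastoid line at 2500 cells/well. Concentration-response data were fitted to the Hill equation for AC50.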
row,SMILES,outcome
1,Cc1cn([C@H]2C[C@H](N=[N+]=[N-])[C@@H](CO)O2)c(=O)[nH]c1=O,inactive
2,COc1ccc2c(c1)c(CC(=O)O)c(C)n2C(=O)c1ccc(Cl)cc1,inactive
3,O=c1[nH]cc(F)c(=O)[nH]1,inactive
4,Cn1c(=O)c2c(ncn2C)n(C)c1=O,inactive
5,CC(C)C(=O)Nc1ccc([N+](=O)[O-])c(C(F)(F)F)c1,inactive
6,Nc1c2c(nc3ccccc13)CCCC2,inactive
7,Nc1ccn([C@H]2CC[C@@H](CO)O2)c(=O)n1,inactive
8,NS(=O)(=O)c1cc2c(cc1Cl)NCNS2(=O)=O,inactive
9,CC(C)NCC(O)c1ccc(O)c(O)c1 (stereo not given),inactive
10,NCCS(=O)(=O)O,inactive
11,Cc1ccc(-c2cc(C(F)(F)F)nn2-c2ccc(S(N)(=O)=O)cc2)cc1,inactive
12,CCC1(c2ccccc2)C(=O)NCNC1=O,inactive
13,COc1ccc2[nH]cc(CCNC(C)=O)c2c1,inactive
14,N[C@@H](Cc1c[nH]c2ccc(O)cc12)C(=O)O,inactive
15,Cc1cn([C@H]2C=C[C@@H](CO)O2)c(=O)[nH]c1=O,inactive
16,O=c1c(-c2ccc(O)cc2)coc2cc(O)cc(O)c12,inactive
17,Clc1ccc(C(c2ccccc2Cl)C(Cl)Cl)cc1 (stereo not given),inactive
18,Cn1c(=O)c2[nH]cnc2n(C)c1=O,inactive

# Assay: Cell Viability - LYMP2-018 (AID 985);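 further: compound exposure lasted 24 hr at 37 °C; nearly all actives have a fitted effect of over 50% in size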
# Conditions: LYMP2-018 lymphoblastoid cells, viability (qHTS); series mostly up to 92.2 µM
# Method in brief: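 Seed 2500 lymphoblastoid cells per well, incubate 5 hr at 37 C, add compound and incubate 24 hr at 37 C, add CellTiter-Glo, wait 30 min at room temperature, then read luminescence.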
row,SMILES,outcome
1,Cc1cn([C@H]2C[C@H](N=[N+]=[N-])[C@@H](CO)O2)c(=O)[nH]c1=O,inactive
2,COc1ccc2c(c1)c(CC(=O)O)c(C)n2C(=O)c1ccc(Cl)cc1,inactive
3,Cn1c(=O)c2c(ncn2C)n(C)c1=O,inactive
4,CC(C)C(=O)Nc1ccc([N+](=O)[O-])c(C(F)(F)F)c1,inactive
5,Nc1c2c(nc3ccccc13)CCCC2,inactive
6,Nc1ccn([C@H]2CC[C@@H](CO)O2)c(=O)n1,inactive
7,NS(=O)(=O)c1cc2c(cc1Cl)NCNS2(=O)=O,inactive
8,CC(C)NCC(O)c1ccc(O)c(O)c1 (stereo not given),inactive
9,NCCS(=O)(=O)O,inactive
10,Cc1ccc(-c2cc(C(F)(F)F)nn2-c2ccc(S(N)(=O)=O)cc2)cc1,inactive
11,CCC1(c2ccccc2)C(=O)NCNC1=O,inactive
12,COc1ccc2[nH]cc(CCNC(C)=O)c2c1,inactive
13,N[C@@H](Cc1c[nH]c2ccc(O)cc12)C(=O)O,inactive
14,Cc1cn([C@H]2C=C[C@@H](CO)O2)c(=O)[nH]c1=O,inactive
15,O=c1c(-c2ccc(O)cc2)coc2cc(O)cc(O)c12,inactive
16,Clc1ccc(C(c2ccccc2Cl)C(Cl)Cl)cc1 (stereo not given),inactive
17,Cn1c(=O)c2[nH]cnc2n(C)c1=O,inactive

# Assay: Cell Viability - LYMP2-020 (AID 986); further: nearly all actives have a fitted effect of over 55% in size
# Conditions: series mostly up to 92.2 µM
# Method in brief: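 Seed 2500 cells per well and incubate 5 hr at 37 C. Add compounds at a concentration series and incubate 24 hr at 37 C. Add CellTiter-Glo, wait 30 min at RT, read luminescence, and fit a Hill curve for AC50.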
row,SMILES,outcome
1,Cc1cn([C@H]2C[C@H](N=[N+]=[N-])[C@@H](CO)O2)c(=O)[nH]c1=O,inactive
2,COc1ccc2c(c1)c(CC(=O)O)c(C)n2C(=O)c1ccc(Cl)cc1,inactive
3,O=c1[nH]cc(F)c(=O)[nH]1,inactive
4,Cn1c(=O)c2c(ncn2C)n(C)c1=O,inactive
5,CC(C)C(=O)Nc1ccc([N+](=O)[O-])c(C(F)(F)F)c1,inactive
6,Nc1c2c(nc3ccccc13)CCCC2,inactive
7,Nc1ccn([C@H]2CC[C@@H](CO)O2)c(=O)n1,inactive
8,NS(=O)(=O)c1cc2c(cc1Cl)NCNS2(=O)=O,inactive
9,CC(C)NCC(O)c1ccc(O)c(O)c1 (stereo not given),inactive
10,NCCS(=O)(=O)O,inactive
11,Cc1ccc(-c2cc(C(F)(F)F)nn2-c2ccc(S(N)(=O)=O)cc2)cc1,inactive
12,CCC1(c2ccccc2)C(=O)NCNC1=O,inactive
13,COc1ccc2[nH]cc(CCNC(C)=O)c2c1,inactive
14,N[C@@H](Cc1c[nH]c2ccc(O)cc12)C(=O)O,inactive
15,Cc1cn([C@H]2C=C[C@@H](CO)O2)c(=O)[nH]c1=O,inactive
16,O=c1c(-c2ccc(O)cc2)coc2cc(O)cc(O)c12,inactive
17,Clc1ccc(C(c2ccccc2Cl)C(Cl)Cl)cc1 (stereo not given),inactive
18,Cn1c(=O)c2[nH]cnc2n(C)c1=O,inactive

# Assay: Cell Viability - LYMP2-022 (AID 987); further: nearly all actives have a fitted effect of over 55% in size
# Conditions: LYMP2-022 lymphoblastoid cell viability; series mostly up to 92.2 µM
# Method in brief: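 Cells were seeded at 2500 per well, rested 5 hr at 37 C, and treated with titrated compounds for 24 hr at 37 C. Cellular ATP was then quantified by luciferase luminescence, and AC50 values were derived from Hill-modelled concentration-response curves.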
row,SMILES,outcome
1,Cc1cn([C@H]2C[C@H](N=[N+]=[N-])[C@@H](CO)O2)c(=O)[nH]c1=O,inactive
2,COc1ccc2c(c1)c(CC(=O)O)c(C)n2C(=O)c1ccc(Cl)cc1,inactive
3,Cn1c(=O)c2c(ncn2C)n(C)c1=O,inactive
4,CC(C)C(=O)Nc1ccc([N+](=O)[O-])c(C(F)(F)F)c1,inactive
5,Nc1c2c(nc3ccccc13)CCCC2,inactive
6,Nc1ccn([C@H]2CC[C@@H](CO)O2)c(=O)n1,inactive
7,NS(=O)(=O)c1cc2c(cc1Cl)NCNS2(=O)=O,inactive
8,CC(C)NCC(O)c1ccc(O)c(O)c1 (stereo not given),inactive
9,NCCS(=O)(=O)O,inactive
10,Cc1ccc(-c2cc(C(F)(F)F)nn2-c2ccc(S(N)(=O)=O)cc2)cc1,inactive
11,CCC1(c2ccccc2)C(=O)NCNC1=O,inactive
12,COc1ccc2[nH]cc(CCNC(C)=O)c2c1,inactive
13,N[C@@H](Cc1c[nH]c2ccc(O)cc12)C(=O)O,inactive
14,Cc1cn([C@H]2C=C[C@@H](CO)O2)c(=O)[nH]c1=O,inactive
15,O=c1c(-c2ccc(O)cc2)coc2cc(O)cc(O)c12,inactive
16,Clc1ccc(C(c2ccccc2Cl)C(Cl)Cl)cc1 (stereo not given),inactive
17,Cn1c(=O)c2[nH]cnc2n(C)c1=O,inactive

# Source: PubChem BioAssay (NCATS)
